Test results as given in PubChem BioAssay AID493248 (Broad Institute, 2011).
The whole screen tested about 2,300 compounds, of which about 1,400 (61%) were called active. Not shown: some 7% with an inconclusive outcome. How the calls were made is not given here. The set was probably picked from earlier hits. Only a sample is shown. Entries with a potency or affinity are not part of this list.

What follows are compounds tested against FAD-linked sulfhydryl oxidase ALR (Homo sapiens) (UniProt P55789) (assay: ALR-catalysed DTT oxidation blockers – biochemical, H2O2 detection, luminescence, cherry-pick, dose response (AID 493248)). Conditions: purified ALR, H2O2 HRP-luminol luminescence; at 10 µM (top of the series).
FAD-linked sulfhydryl oxidase ALR (Homo sapiens), sequence (P55789 whole entry, looked up): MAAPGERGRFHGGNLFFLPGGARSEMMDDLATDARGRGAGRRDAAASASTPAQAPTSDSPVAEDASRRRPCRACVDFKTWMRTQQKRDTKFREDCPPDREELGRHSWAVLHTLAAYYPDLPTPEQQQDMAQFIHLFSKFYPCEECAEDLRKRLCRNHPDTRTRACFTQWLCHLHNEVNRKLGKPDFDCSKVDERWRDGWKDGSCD
In the case of `Nc1ccc2sc(N)nc2c1`, the activity change, negative = inhibition is reported as 299%. Work on `Cc1cc(NC(=O)c2sc(Nc3ccc(F)cc3)nc2N)no1` yielded an activity change, negative = inhibition of -41.5%. In the case of `O=C(c1ccccn1)N1CCCC(N2CCN(c3ccc(F)cc3)CC2)C1` (stereo unspecified), the activity change, negative = inhibition is reported as -82.4%. In the case of `CC(C)N(c1nnc(N)s1)C(C)C`, the activity change, negative = inhibition is reported as -37.4%. With `COc1ccc(C(N)CCc2ccco2)cc1` (stereo unspecified) the activity change, negative = inhibition was 0.936%. For `Cc1ccc(NC(=O)Nc2cccs2)nc1`, the activity change, negative = inhibition was -2.58%. `O=C(Nc1cccs1)Nc1c(F)cc(F)cc1Br` showed an activity change, negative = inhibition of -42.8%. `CC(C)NC(=O)Nc1cccs1` gave an activity change, negative = inhibition of -47.1%. Compound `Cc1ccc(N2CCN(CCCN3C(=O)C4CCCN4C3=O)CC2)cc1` (stereo unspecified) has an activity change, negative = inhibition of -22.5%. `Oc1ccc(NCc2cccs2)cc1` was tested, and the activity change, negative = inhibition was 41.7%. For `O=C(C1CCCC1)N1CCCC(Nc2ccc(F)cc2)C1` (stereo unspecified), the activity change, negative = inhibition was -72.7%. For `COc1ccc(NC2CCCN(C(=O)c3oc(C)cc3C)C2)cc1OC` (stereo unspecified), the activity change, negative = inhibition was 75.6%. `C=CCNC(=O)c1onc(CSc2ccc(C)c(C)c2)c1C(=O)O` gave an activity change, negative = inhibition of 10.6%. `CCCCNC(=O)c1onc(CCl)c1C(=O)OC` was tested, and the activity change, negative = inhibition was -46.6%. `Cc1cc2c(N3CCCCC3C)ncnc2s1` (stereo unspecified) showed an activity change, negative = inhibition of -5.25%. `Cc1ccc(NC(=O)C2CCN(S(=O)(=O)c3cccc4cccnc34)CC2)nc1` was tested, and the activity change, negative = inhibition was -47.3%. Compound `CC(c1ccc(F)cc1)n1c(-c2cccs2)n[nH]c1=S` (stereo unspecified) has an activity change, negative = inhibition of -12.6%. With `CCn1c(-c2cc(Cl)ccc2OC)n[nH]c1=S` the activity change, negative = inhibition was -40.3%. `Cc1n[nH]c(=S)n1-c1ccc(Cl)cc1` gave an activity change, negative = inhibition of -91.4%. `Cc1cccc(-n2c(C)n[nH]c2=S)c1C` showed an activity change, negative = inhibition of -35.3%. Compound `CC(NS(=O)(=O)c1ccccc1)c1n[nH]c(=S)n1-c1ccccc1` (stereo unspecified) has an activity change, negative = inhibition of -28.7%. For `Oc1c(Br)cc(Br)c(/C=N/n2c(-c3ccccc3)n[nH]c2=S)c1Br`, the activity change, negative = inhibition was -75.2%. For `CCn1c(N)[n+](CC(=O)Nc2ccc(SC(F)F)cc2)c2ccccc21`, the activity change, negative = inhibition was 17.1%. With `Cc1cc(NCc2ccccn2)nc2ccccc12` the activity change, negative = inhibition was 16.8%. In the case of `Cc1nn(CC2CCCCC2)c(N)c1-c1ccccc1`, the activity change, negative = inhibition is reported as -21.2%. `CN(CC(=O)NCc1ccco1)S(=O)(=O)c1ccc2c(c1)n(C)c(=O)c(=O)n2C` gave an activity change, negative = inhibition of -5.75%. With `Cc1ccc(S(=O)(=O)NNC(=O)c2ccc(O)cc2)cc1` the activity change, negative = inhibition was -54.2%. In the case of `Cc1cc(C)nc(Sc2c(C)nn(-c3ccccc3)c2C)n1`, the activity change, negative = inhibition is reported as -4.01%. `Cc1ccc([N+](=O)[O-])cc1S(=O)(=O)Nc1ccc(O)c(Sc2ncn[nH]2)c1` was tested, and the activity change, negative = inhibition was -101%. Work on `Cc1cccc(NC(=O)C2CCN(S(=O)(=O)c3cccc4cccnc34)CC2)c1` yielded an activity change, negative = inhibition of -19.2%. Compound `COc1ccc(N=C(N(C)C)P(=O)(N(C)C)N(C)C)cc1` has an activity change, negative = inhibition of -0.552%. `CN(C)/N=C/c1ccc(OC(=O)c2cccc([N+](=O)[O-])c2)cc1` was tested, and the activity change, negative = inhibition was -3.63%. `Nc1ccc2c(c1)-c1ccccc1S(=O)(=O)N2` showed an activity change, negative = inhibition of -105%. Work on `CCN1CCN(C(=O)c2cc3c(-c4ccc(Cl)cc4)nn(C)c3s2)CC1` yielded an activity change, negative = inhibition of -4.97%. Work on `Cn1nc(-c2ccc(Cl)cc2)c2cc(C(=O)NC3CC3)sc21` yielded an activity change, negative = inhibition of -2.11%. With `COc1cccc(-c2nc(CCl)cs2)c1` the activity change, negative = inhibition was 22.5%. Compound `Fc1ccc2c(c1)/C(=N/Nc1ccccn1)CCS2` has an activity change, negative = inhibition of -12.8%. For `COc1ccc(-c2cc(-c3n[nH]c(=S)n3-c3cc(OC)ccc3OC)[nH]n2)cc1`, the activity change, negative = inhibition was 46.9%. Compound `O=C(CN1C(=O)S/C(=C\C=C\c2ccccc2)C1=O)Nc1ccc(C(=O)O)cc1` has an activity change, negative = inhibition of -22.9%. `O=c1c2c(nc3n1CCCCC3)sc1c(O)cccc12` was tested, and the activity change, negative = inhibition was -92.9%. `COc1cc(/C=N/Nc2cc(C)nc(N)n2)ccc1O` gave an activity change, negative = inhibition of -108%. Work on `COc1ccc2c(/C=N/NS(=O)(=O)c3ccc(C)cc3)c[nH]c2c1` yielded an activity change, negative = inhibition of -4.96%. Work on `COc1ccc(/C=N/Nc2ccc([N+](=O)[O-])cc2)cc1O` yielded an activity change, negative = inhibition of -70%. For `Oc1ccc(/C=N/NC2=NCCCCC2)cc1`, the activity change, negative = inhibition was -110%. `COc1ccccc1NS(=O)(=O)c1cc([N+](=O)[O-])ccc1N/N=C/c1c[nH]c2ccccc12` gave an activity change, negative = inhibition of 0.734%. In the case of `O=[N+]([O-])c1cccc(N/N=C/c2cccc(O)c2O)c1`, the activity change, negative = inhibition is reported as -6.94%. Compound `O=C(CNc1ccccc1)N/N=C/c1c[nH]c2ccccc12` has an activity change, negative = inhibition of -29.1%. `Cn1c(CNc2ccc(F)cc2)nc2ccccc21` showed an activity change, negative = inhibition of 4.17%. `COc1ccc2nc3ccccc3nc2c1N` gave an activity change, negative = inhibition of 417%. Compound `COc1ccc(Nc2nc(N)c3ccccc3n2)c(OC)c1` has an activity change, negative = inhibition of -5.05%. `CCN1C(=O)c2cccc3c(N)ccc1c23` showed an activity change, negative = inhibition of -69.8%. `Cc1ccc(S(=O)(=O)NCC(=O)NCC2CCCCC2)cc1C` showed an activity change, negative = inhibition of 18.2%. Work on `Cn1c(=O)[nH]c(=O)c2c1[nH]c(=S)n2Cc1ccccc1` yielded an activity change, negative = inhibition of -58.1%. With `Cc1cnc(C(=O)Nc2ccc(C(=O)N3CCCCC3)cc2)cn1` the activity change, negative = inhibition was 0.57%. In the case of `O=C(c1cc(-c2ccc(O)cc2)on1)N1CCCCCC1`, the activity change, negative = inhibition is reported as -103%. Work on `C/C(=N\NC(=O)c1csc2ccccc12)c1ccc(O)cc1` yielded an activity change, negative = inhibition of -107%. For `CC(C)(C)C(=O)NC1=NCCS1`, the activity change, negative = inhibition was -0.254%. For `COc1ccc(CNc2ccc(Br)cc2)cc1`, the activity change, negative = inhibition was -0.843%. `C/C(=N\Nc1ccccn1)c1ccc(OC(F)F)cc1` showed an activity change, negative = inhibition of 30.6%. In the case of `COc1cc(C(=O)n2nc(C)cc2C)ccc1O`, the activity change, negative = inhibition is reported as 108%. For `CC(C)(C)NC(=O)C(Cc1ccccc1)NS(=O)(=O)c1ccc2c(c1)CCC(=O)N2` (stereo unspecified), the activity change, negative = inhibition was -98.2%. With `NNC(=O)c1cc(O)c(O)c(O)c1` the activity change, negative = inhibition was 8.57%. Work on `Cc1ccc(-n2[nH]c(C)c(/C=N/NC(=O)c3ccc(O)cc3O)c2=O)cc1` yielded an activity change, negative = inhibition of -40.4%. `COc1c(Cl)cc(C(=O)NN)cc1Cl` was tested, and the activity change, negative = inhibition was -36.3%. `CCCc1cc(=O)[nH]c(SCc2cccnc2)n1` showed an activity change, negative = inhibition of -44.3%. `CC1(C)CN(c2ccccc2)N(C(=O)c2ccc(F)cc2)C1=O` showed an activity change, negative = inhibition of -46.1%. For `COc1cc(/C=N/O)cc(Br)c1OC`, the activity change, negative = inhibition was 21.8%. `CCN(CC)CC(=O)c1ccc(-c2ccccc2)cc1` showed an activity change, negative = inhibition of -34.7%. In the case of `CCc1ccccc1Nc1ccc(C(=O)O)cc1N`, the activity change, negative = inhibition is reported as -23%. For `Oc1ccc(-c2cnns2)c(O)c1`, the activity change, negative = inhibition was -104%. `N[C@@H](Cc1ccccc1)c1nnc(SCc2ccccc2Cl)o1` showed an activity change, negative = inhibition of -33.5%. For `O=C(O)c1cc([N+](=O)[O-])c(Sc2nc3ccccc3[nH]2)c([N+](=O)[O-])c1`, the activity change, negative = inhibition was -46.4%. `COc1cccc(NC(=O)c2c([N+](=O)[O-])cnn2C)c1` gave an activity change, negative = inhibition of -15.3%. In the case of `Nc1ccccc1C(O)(Cc1ccccc1)c1ccccc1` (stereo unspecified), the activity change, negative = inhibition is reported as -3.4%. Compound `Fc1ccccc1Nc1n[nH]c(=S)s1` has an activity change, negative = inhibition of -40.4%. In the case of `COc1cc(/C=N/Nc2ccc([N+](=O)[O-])cn2)cc(OC)c1O`, the activity change, negative = inhibition is reported as -73.9%. Work on `CC(Nc1ccccc1)c1cc(Cl)ccc1O` (stereo unspecified) yielded an activity change, negative = inhibition of -48.4%. `C=C(C)C(=O)Nc1ccc(NC(C)C)cc1` was tested, and the activity change, negative = inhibition was 266%. Work on `COc1ccccc1N(Cc1ccccc1)S(=O)(=O)c1cc(C(=O)O)ccc1Cl` yielded an activity change, negative = inhibition of -48.6%. In the case of `Cc1ccc2c(CN3CCC(C(N)=O)CC3)cc(=O)oc2c1C`, the activity change, negative = inhibition is reported as -10.9%. In the case of `CN(C)Cc1c(O)ccc2c3c(c(=O)oc12)CCCCC3`, the activity change, negative = inhibition is reported as 148%.
